SMILES strings stand for the structures. In all, about 1,500 compounds went through this assay and about 890 (59%) were called active.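 Rule for the calls: active = inhibition of the choline-evoked signal at any tested dose together with a fitted dose-response curve; inactive = no inhibition at any dose or no curve.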 So high a share suggests a set chosen from earlier hits. A selection follows. Where a call stands in place of a potency, no number is given. Potency and affinity values are given separately.

Drawing on PubChem BioAssay AID504840 (Johns Hopkins Ion Channel Center, 2011), this text covers outcome for 46 compounds.

This assay deals with High affinity choline transporter 1 (Homo sapiens) (UniProt Q9GZV3). Nature of the assay: CHT inhibitors, dose response, cell-based, 5-point CRC, membrane potential dye (AID 504840). To be noted: HEK293-CHT, choline-induced depolarization, CHT with LV-to-AA double alanine mutation; series mostly up to 37 µM.
Chain of High affinity choline transporter 1 (Homo sapiens) (Q9GZV3 whole entry, looked up): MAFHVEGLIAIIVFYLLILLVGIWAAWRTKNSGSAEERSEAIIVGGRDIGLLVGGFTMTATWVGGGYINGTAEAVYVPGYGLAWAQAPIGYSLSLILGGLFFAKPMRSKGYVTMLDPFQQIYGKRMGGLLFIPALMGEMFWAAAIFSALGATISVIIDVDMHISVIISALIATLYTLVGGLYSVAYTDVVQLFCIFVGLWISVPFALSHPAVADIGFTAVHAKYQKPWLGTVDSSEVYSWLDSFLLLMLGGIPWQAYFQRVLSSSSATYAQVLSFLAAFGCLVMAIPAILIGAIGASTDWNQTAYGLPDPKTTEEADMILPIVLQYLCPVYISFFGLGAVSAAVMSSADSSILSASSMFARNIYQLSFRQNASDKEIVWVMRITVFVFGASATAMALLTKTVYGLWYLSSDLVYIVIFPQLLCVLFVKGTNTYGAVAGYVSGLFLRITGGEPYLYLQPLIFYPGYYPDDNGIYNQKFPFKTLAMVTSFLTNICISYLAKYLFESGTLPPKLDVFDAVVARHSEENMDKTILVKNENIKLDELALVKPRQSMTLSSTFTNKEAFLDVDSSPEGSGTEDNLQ
With `CCN(CCNC(=O)CN1CCN(Cc2ccc(Cl)cc2)C1=O)c1ccccc1`, the result was inactive.
The same measure for `Cc1ccccc1Nc1c(-c2ccncc2)nc2ccc(Br)cn12`: “inactive”; for `Cc1ccc(NC(=S)Nc2ccc(F)cc2)cc1C`: “inactive”; for `Cc1ccc(NC(=S)Nc2cccc3cnccc23)cc1C`: “inactive”.
As for `COc1ccc([N+](=O)[O-])c(S(=O)(=O)c2ccccc2)n1`, the entry is “inactive”; as for `COc1ccc(OCc2cccc(C(=O)Nn3cc([N+](=O)[O-])cn3)c2)cc1`, “inactive”; as for `Cc1cc2c(ncn2Cc2ccccc2)c([N+](=O)[O-])c1C`, “inactive”.
The same measure for `CCN(CC)S(=O)(=O)c1ccc(/C=C/C(=O)NC2CCCCC2)cc1`: “inactive”; for `CC(C)c1cc(C(=O)NNC(=S)NC2CCCCC2)cs1`: “inactive”.
Regarding `O=C(CCc1ccc(S(=O)(=O)N2CCOCC2)cc1)N1CCc2ccccc2C1`, the call was inactive.
The same measure for `COc1ccc(S(=O)(=O)N2CCC(C(=O)N3CCc4ccccc4C3)CC2)cc1`: “inactive”.
The same measure for `CNCC(O)c1ccc(O)c(O)c1` (stereo unspecified): “inactive”; for `C#CC[N+](CC)(CC)CC#Cc1ccccc1`: “inactive”; for `Cc1cc(=O)[nH]c(SCC(=O)/C=C2\N(C)c3ccccc3C2(C)C)n1`: “inactive”.
As for `CC(=O)Oc1ccc(C(=O)Nc2ccc(S(=O)(=O)NCC3CCCO3)cc2)cc1` (stereo unspecified), the entry is “inactive”; as for `Cn1cnnc1Sc1ccc(C(=O)NCCC(c2ccccc2)c2ccccc2)cc1[N+](=O)[O-]`, “inactive”.
Take `COc1cc(C(=O)NC(=S)NNC(=O)[C@H]2C[C@@H]2c2ccccc2)cc(OC)c1OC`: the compound was called inactive.
The same measure for `O=C(Nc1ncc([N+](=O)[O-])s1)C1CC(=O)N(c2ccc(F)cc2)C1` (stereo unspecified): “inactive”; for `Cc1ccc(N2CC(C(=O)Nc3ncc([N+](=O)[O-])s3)CC2=O)cc1` (stereo unspecified): “inactive”.
For `CCCCCC(=O)c1ccc(O)cc1O`, the compound was classed as inactive.
As for `CCN(CC)CCCNC(=O)c1cn(CC)c2ccc(S(=O)(=O)N(C)C3CCCCC3)cc2c1=O`, the compound was classed as inactive.
As for `CCCCn1c(SCc2nnc(-c3ccccc3)o2)nc2c1c(=O)n(C)c(=O)n2C`, the entry is “inactive”.
The same measure for `Cn1nc(C(=O)NCCCN2CCCCC2)c2c1-c1ccccc1SC2`: “inactive”.
As for `CC1CCCC(C)N1CCCNC(=O)c1ccc2c(c1)NC(=O)c1ccccc1S2` (stereo unspecified), the entry is “inactive”; as for `CCCCCCCCCCCCN1[C@@H](CC(=O)O)c2cc(C(F)(F)F)ccc2S1(=O)=O`, “inactive”; as for `CN(Cc1ccccc1F)C(=O)CCCNC(=O)c1ccc(Cl)cc1`, “inactive”.
For `Cn1c2ccccc2c(=O)c2c(O)cccc21`, the compound was classed as inactive.
`O=C(c1cnn2c(C(F)(F)F)cc(-c3cccs3)nc12)N1CCN(Cc2ccccc2)CC1`: the outcome was inactive.
The same measure for `C#CCNc1c2c(nc3ncnn13)CC(C)CC2` (stereo unspecified): “inactive”; for `CC(C)Cn1c(N)c(C(=O)COC(=O)CCNS(=O)(=O)c2ccccc2)c(=O)n(C)c1=O`: “inactive”; for `Cc1ccccc1OCCC(=O)OCC(=O)c1c(N)n(CC(C)C)c(=O)n(C)c1=O`: “inactive”.
As for `CCc1c(C)nc2ncnn2c1NCCc1ccc(Cl)cc1`, the entry is “inactive”; as for `O=C(C1CCN(S(=O)(=O)c2ccc3ccccc3c2)CC1)N1CCN(c2ncccn2)CC1`, “inactive”; as for `CCn1c(N2CCN(S(=O)(=O)c3ccc(OC)cc3)CC2)nc2ccccc21`, “inactive”.
The same measure for `O=C(COc1ccccc1/C=C1\SC(=O)NC1=O)Nc1ccccc1`: “inactive”; for `CCN(CC)C(=O)CSc1nc2ccc(NC(=O)CSc3nccn3C)cc2s1`: “inactive”.
As to `Cc1ccc2c(c1)N(S(=O)(=O)c1ccc(CN3C(=O)c4cccnc4C3=O)s1)CCO2`, the compound was classed as inactive.
Turning to `O=C(Cn1nc(-c2ccccc2)ccc1=O)NCc1ccc(F)cc1`, the compound was called inactive.
Regarding `O=[N+]([O-])c1cc(-c2ncccn2)c([N+](=O)[O-])s1`, the compound was called inactive.
The same measure for `Cc1cc(C(=O)CSc2n[nH]c(N)n2)c(C)n1-c1ccc(F)cc1`: “inactive”; for `Cn1c(CN2CCCC2)c(C#N)c2ccccc21`: “inactive”.
The same measure for `NS(=O)(=O)c1ccc(CCNCc2cc(Cl)ccc2OCc2ccccc2)cc1`: “inactive”; for `Cc1cccc(NC(=O)c2ccccc2O)c1C`: “inactive”; for `Cc1nnc(SC(C)C(=O)Nc2sc3c(c2C#N)CCCC3)[nH]c1=O` (stereo unspecified): “inactive”.
As for `CCOC(=O)C1CCN(C(=O)CSCc2nc(-c3ccc(OCC)cc3)oc2C)CC1`, the entry is “inactive”.
For `Cc1nc([N+](=O)[O-])c(Br)n1Cc1ccccc1`, the outcome was inactive.
